From the supplement of paper PMC12632987

T1: USP38, Q8NB14
T1 chain: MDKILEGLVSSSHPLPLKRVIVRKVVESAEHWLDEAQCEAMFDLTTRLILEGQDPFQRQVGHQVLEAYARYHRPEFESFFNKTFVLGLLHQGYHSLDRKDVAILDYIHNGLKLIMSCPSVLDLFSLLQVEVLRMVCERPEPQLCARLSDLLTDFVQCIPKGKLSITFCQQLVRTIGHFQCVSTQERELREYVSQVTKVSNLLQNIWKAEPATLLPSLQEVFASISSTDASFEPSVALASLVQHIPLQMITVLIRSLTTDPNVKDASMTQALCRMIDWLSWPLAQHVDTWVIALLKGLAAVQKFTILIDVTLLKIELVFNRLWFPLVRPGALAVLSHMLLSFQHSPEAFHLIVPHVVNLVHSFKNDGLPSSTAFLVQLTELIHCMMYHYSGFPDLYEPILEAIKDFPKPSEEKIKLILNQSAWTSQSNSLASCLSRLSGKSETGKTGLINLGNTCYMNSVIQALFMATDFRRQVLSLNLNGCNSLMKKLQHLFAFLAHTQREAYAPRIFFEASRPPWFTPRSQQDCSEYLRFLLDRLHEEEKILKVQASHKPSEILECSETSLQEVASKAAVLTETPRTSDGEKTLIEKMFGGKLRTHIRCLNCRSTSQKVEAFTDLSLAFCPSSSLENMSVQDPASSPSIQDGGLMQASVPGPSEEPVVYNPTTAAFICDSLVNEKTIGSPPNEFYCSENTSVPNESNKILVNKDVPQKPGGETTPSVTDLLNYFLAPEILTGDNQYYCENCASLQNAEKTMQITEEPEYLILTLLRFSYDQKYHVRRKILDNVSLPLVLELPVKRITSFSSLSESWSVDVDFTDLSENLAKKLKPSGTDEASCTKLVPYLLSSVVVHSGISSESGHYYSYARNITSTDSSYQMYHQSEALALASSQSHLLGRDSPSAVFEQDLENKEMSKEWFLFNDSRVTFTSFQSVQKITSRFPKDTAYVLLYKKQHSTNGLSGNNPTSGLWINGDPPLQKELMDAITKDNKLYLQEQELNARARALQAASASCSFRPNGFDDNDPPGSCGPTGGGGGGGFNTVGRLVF

B1: usp_38_diff_out_4_12_556 (protein)
chain: SPEEEEEARERALRELEERSRRLREEAERLLARVKETRDEATYKEANERLNKGLTELAELTLRTLELTDDDEELERILRLTDETFRYVSEKAAEMRELMK
B2: usp_38_diff_out_4_126_546 (protein)
chain: SRKEEFEKLKKEAEEKMKEAKKLLAEALAALDKDPEKALALLDKAWDALGEAAALLREMRRIAADDPELRKEVKKLEEELDELIDEFTEAATRIYLKIAE
B3: usp_38_diff_out_4_12_555 (protein)
chain: SAEEEKEKLEKLKEELKKKSEELKELADKLLAEVKEKKDRATYKKAEEELNKKLTELAELTLETLEATDDDEELEEILKLTDETFTYVSEKAAEMREIMK
B4: usp_38_diff_out_4_12_552 (protein)
chain: AEEERRKELEELLREMEELTEETVARMKELLKELKETKDEEVYEELLKLAEEALTRLAELTTRALELAETDEELEEILRRYSEAVDEIVALMQEARKAMK
B5: usp_38_diff_out_4_12_562 (protein)
chain: SMEEKEKKVKEALEEMKKLSEEAKEKAKKAAEEAKKTGNLAEFNKKMNELINKLTEKTLEVLEKLAELGDEESIEEVLKITSETFTYISQLAAEVKKAAA
B6: usp_38_diff_out_4_12_553 (protein)
chain: AAEERQKALEKALAEMQKLHEETVKKLKELLEELKKTKKEEILKEAEKLANDALTKLAELTTKALELAETPEEQQAILDLYAQQVTEIVTLMQEAKEAMK
B7: usp_38_diff_out_4_12_560 (protein)
chain: AEEEHKKKLEEAKKELEKLSEELKELADKKLEEVKEKKDKATLKEAEKEINEKITELAEKTLKALELAETDEDLQKILDLYDDTATYVSEKAAEMREILK
B8: usp_38_diff_out_4_126_544 (protein)
chain: SREAEFAALRAEAEAALAEAERLLAEARAELDKDPEKALELLDRAWDALGRAAALLREMRRIAADDPALRAELAALRARLDALIDEFTAAATEIYEKIAE
B9: usp_38_diff_out_4_126_547 (protein)
chain: GREKEFEKLKKEAEELLKKAKELLEKAKEALDKDPKKAQEYLDKALEYLGKLAKLLREMRRVAEGDPELQKEVKELQKKADELVDEYTKAAEEIYLALAE
B10: usp_38_diff_out_3_65_542 (protein)
chain: KVEELLKKAEEKLKEAREKIRELRERVETDPELTEEEIVEMLDEAADLLVEAGEYIREAKKLNPDEEAKKKIKELEKELEELIDEYVEAGERAFLAYGER
B11: usp_38_diff_out_3_65_536 (protein)
chain: EVEKLLEEAKKYLEEARKIVEELRREVEEDPTITIDEVNEKLDEAADKIVAAGQKIREAKKLNPDEEQKKQLEELEKELDEVLELYRETAEYAFLKVAER
B12: usp_38_diff_out_4_12_554 (protein)
chain: SAEERRRRFEEALREMERLHRETIEKLEELKEELKKTKDEKVLEEAEKLANEALSRLAELTTRALEEAENDEEVQEILDLYSRHVDEIVTLMNEMKKIMK
B13: usp_38_diff_out_4_99_564 (protein)
chain: MKEEMVKKVKELKKEAEELLKKAKEAFKLSHEERKKVAEELSKELDELAKELGKIYFEARDTGDKELIKAVNKEADEFVKAYNEAAKELNLLRHEVLEEE
B14: usp_38_diff_out_3_65_533 (protein)
chain: KVEELLKKAEEKLKEAEKKIRELEERVETDPSLTEEEVNAMLDEAADLIVEAGKYIREAKKLNPDEEQKKRIEELEKRLDEVIDLYVEAGERAFLAVGER
B15: usp_38_diff_out_4_126_545 (protein)
chain: SREEEFKKLEKEAEKKIEEAKKLLEEALKELDKDPEKALELLDKAWDALGEAAKLLREMRRVAADDEELRKRYKELEEKLDKLIDEFTKAATYIFEKIAE
B16: usp_38_diff_out_3_65_538 (protein)
chain: EVQKLLEEAQKLLDEATKIIDELKERVESDPTLTIDEVNEMLDKAADKIVAAGEKINEAKKLNPDEEQKKQIEELEKRLDEVIEKYREAAEYAFLRVAER
B17: usp_38_diff_out_4_12_551 (protein)
chain: SAEERRRKREEALERLRRLAEEATREAERLKKEVEEKKDEATLEEALKRANELITELSEATLEALELAENLEEVEEVLRLAEPAFDALAELRVKIEEARK
B18: usp_38_diff_out_4_12_561 (protein)
chain: SEEERKKIAEEALEEMEKKSKEVKEKAKKAKEEAIKTKDLAAFNKKMNELIKELTDLTLEKLEKLAEIGDDETIEEILRIAGETFKELSKLAKEVKEAAK
B19: usp_38_diff_out_4_12_558 (protein)
chain: SEEERKKKREEALKELKKLSEDAKATADKLLAEVKKKKDKATLKAANATLNDLLTKLAEKTLEALELAENDEELEEILKIYDDTATYITTKAAEMKAVLK
B20: usp_38_diff_out_4_126_543 (protein)
chain: DREKAFDELAKEAEALMKEAKEYLEKAKEAMDKDPEKAKEYLDKAYEALGKLSKALREMRRIARDDPELRKRYKELLKKANELVSEFTKVAEELLLKLSE
B21: usp_38_diff_out_4_126_550 (protein)
chain: SMKEELEKKLEEAKKLAEEALKAAARLVELAATDPSKVAEARAELDALIAAFTKAANEALKLARKDGKYKEEVTKEIDKLTDEVVEAEGKAVEAVAEALA
B22: usp_38_diff_out_3_65_532 (protein)
chain: KVEELLKKAEEKLEEAEKKIKELEKRVKEDPNITEEEVNEMLDEAADLIVEAGKYIREAKKLNPDEEQQERIKELEERLDEVIDLYVKAGEAGFLAVGER
B23: usp_38_diff_out_3_65_537 (protein)
chain: EVEELLEEAERRLEEARELIEALRREVESDPSLTIDEVNARLDEAVDLLVEAGEAIRRARRLDPDPEQRERLEELERRLDEVLRLYRETAEFAFLTVAER
B24: usp_38_diff_out_4_12_557 (protein)
chain: AEEEREREFKRKREELKRLSEETKERADKLLEEVKKKKDKATLKEATKKLNEDLTKLAELTLETLELAETDEEVQEILDLFDDTATYVSEKAAEMKEILK
B25: usp_38_diff_out_4_12_559 (protein)
chain: AEEEHKEALEKAKEELKKLSEETIKLAKELLEKVKKEKSRATLKEANEKLNKKITELAEATLKALELAETDEELQEILDLWDKTSTEISRLAKEMREILK
B26: usp_38_diff_out_3_65_539 (protein)
chain: KVEELLERAQEHLEKAEELVEGLRERTATDPTLTIDEVVAMLDEAADHLVAAAQDIEEAKKLDPDEEQQERLEELQERLDRLIDEYERAGREAFLAVGER
B27: usp_38_diff_out_4_126_549 (protein)
chain: DREKQAEELEKKLEEALKKAKEYLKKAKELLDKDKEETLKALDKSWEALGKASELLRELRRIAIDDPELRERYKKLLEEANKLVDEFTKAAEEIYLKLSE
B28: usp_38_diff_out_3_65_541 (protein)
chain: EIEKLLKEAKKYLEEAKKIIEELRERTRTDPTLTIEEVNEMLDKAADLLVKAGEYIEKAKKLNPDEKQKKEIEKLKKELEELLDEYVEAGEEAYLAVGER
B29: usp_38_diff_out_3_65_534 (protein)
chain: EVEELLKEAQKKLKEARAIIEALRERVESDPTITIDEVNARLDEAADKIVEAGQYIREAKKLNPDEEQKKKIEELEKELDEVLDEYRETAEFAFLRVAER
B30: usp_38_diff_out_3_65_540 (protein)
chain: EVQELLERAERHLEEAEEIIEELERRTETDPTLTIDEVVEMLDEAADHLVAASEDIKEAKKLNPDEEQKKRIEELEKRLDELIDRYVEAGERAFLAVGER
B31: usp_38_diff_out_3_65_535 (protein)
chain: KIEELLKEAEKYLEEAEKLVEELRRRVESDPTLTIDELNARLDEAADLIVKAGQKIREAKKLNPDEEQKKKLKELEKRLDEVLKKYREAAEEGFLRVAER
B32: usp_38_diff_out_4_126_548 (protein)
chain: SREEEFEKLKEEANKKMKEAKELLEKAKKLLDKDKEEALKYLDEAAEKLGEASKLLRKMREVAKGDEELRKEYKELLEKLNELVDEYTKVATEIYLALAE

Molecular target: T1, USP38, Q8NB14
Experiment: median log2 fold change of GCK-ALFA target abundance (FLAG IP / Myc IP barcode read proportion) (log2 ratio); each designed protein is fused to an ALFA-tag nanobody in HEK293 cells to bring the named protein to FLAG-tagged glucokinase (GCK); Myc marks an untargeted standard; higher = target protein stabilised (more abundant)
Conditions: target protein: 3xFLAG-MCP-GCK-ALFA reporter; HEK293 landing pad (RPLP)
How it was run: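 HEK293 landing-pad cells received a recombined binder library fused to the ALFA nanobody and were induced with 2 μg mL^−1 doxycycline, then transfected with a plasmid encoding a FLAG-tagged target and a Myc-tagged standard. Lysates were collected after 48 h for anti-FLAG and anti-Myc immunoprecipitation, and the circular RNA barcodes were reverse transcribed, amplified and sequenced. Target abundance for each binder is the median log2 ratio of FLAG to Myc barcode read proportions. Barcodes had to reach a proportion of at least 10^−7 in both replicates, each binder needed at least 3 barcodes per replicate, a pseudocount of 10^−6 was applied, and the two replicates were pooled.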

Binder	median log2 fold change
B1	-0.146
B2	-0.11
B3	0.0256
B4	-0.539
B5	-0.588
B6	0.201
B7	-0.0183
B8	-0.215
B9	0.575
B10	0.499
B11	-0.223
B12	0.0829
B13	-0.19
B14	0.0706
B15	-0.694
B16	-0.281

Binder	median log2 fold change
B17	-0.341
B18	-0.892
B19	0.037
B20	-0.661
B21	0.0827
B22	-0.0854
B23	-0.264
B24	-0.616
B25	-0.371
B26	-0.504
B27	-1.05
B28	-0.0269
B29	-0.0616
B30	0.111
B31	-0.384
B32	0.358
